Laboratory results taken from article PMC5540273 (PLoS ONE, 2017).

How the values were obtained:
Conditions in all cases: concentration: 1 μM, replicates: in singlicate; n = 1
WNK4 = test system: WNK4
YANK1 = test system: T1, YANK1
T1 construct: gene STK32A

YANK2 = test system: T2, YANK2
T2 construct: gene STK32B

YANK3 = test system: T3, YANK3
T3 construct: gene STK32C

YES = test system: T4, YES
T4 construct: gene YES1

YSK1 = test system: T5, YSK1
T5 construct: gene STK25

YSK4 = test system: T6, YSK4
T6 construct: gene MAP3K19

ZAK = test system: ZAK
ZAP70 = test system: ZAP70
p38-alpha = test system: T7, p38-alpha
T7 construct: gene MAPK14
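Note: KINOMEscan kinase panel screen.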

Row | SMILES | %Inh (WNK4) [%] | %Inh (YANK1) [%] | %Inh (YANK2) [%] | %Inh (YANK3) [%] | %Inh (YES) [%] | %Inh (YSK1) [%] | %Inh (YSK4) [%] | %Inh (ZAK) [%] | %Inh (ZAP70) [%] | %Inh (p38-alpha) [%]
1 | Fc1ccc(-c2ncn(CCCNCc3ccccc3)c2-c2ccncc2)cc1 | 0 | 17 | 0 | 7 | 17 | 0 | 9 | 10 | 11 | 77
2 | COc1ccc(NC(=O)c2ccc(-c3cc(-c4nnc(C)o4)ccc3C)cc2)cc1 [GW595885] | 34 | 16 | 7 | 0 | 16 | 0 | 34 | 2 | 0 | 97.7
3 | CC(C)(C)OC(=O)NC1CCCN(c2cc(-c3ccc4c(N)n[nH]c4c3)nc(N)n2)C1 (stereo not drawn) [GSK2286096] | 12 | 10 | 0 | 0 | 1 | 2 | 20 | 0 | 0 | 0
4 | OCCOCCn1ccc2ncnc(Nc3ccc(Oc4cccc(Cl)c4)c(Cl)c3)c21 | 0 | 0 | 0 | 0 | 0 | 0 | 0 | 0 | 0 | 0
5 | Cn1ccc2ncnc(Nc3ccc(Oc4cccc(Cl)c4)c(Cl)c3)c21 | 34 | 0 | 14 | 17 | 0 | 0 | 11 | 30 | 0 | 17
6 | c1ccc(-c2ccc3c(-c4ccnc(Nc5ccc6c(c5)OCCO6)n4)cnn3n2)cc1 [GW818941] | 0 | 0 | 13 | 0 | 5 | 0 | 0 | 10 | 20 | 0
7 | Cc1ccc(NC(=O)c2cccc(C#N)c2)cc1-c1ccc(C(=O)Nc2ccncc2)cc1 [GSK1398463] | 3 | 14 | 0 | 11 | 24 | 9 | 64 | 12 | 0 | 47
8 | Clc1cc(Nc2ncnc3cc[nH]c23)ccc1OCc1ccccn1 | 25 | 12 | 3 | 51 | 0 | 0 | 34 | 18 | 0 | 18
9 | CNc1nccc(-c2c(-c3ccc(F)cc3)ncn2C2CCN(C)CC2)n1 [SB-222903] | 9 | 0 | 17 | 6 | 0 | 0 | 7 | 0 | 0 | 98.6
10 | CSc1nn2c(=O)cc(N3CCOCC3)nc2n1Cc1cccc(Cl)c1Cl [GSK2347225] | 0 | 16 | 7 | 19 | 31 | 12 | 0 | 0 | 0 | 0
11 | COC(=O)c1c(-c2ccccc2)c2cc(Cl)ccc2c(=O)n1Cc1ccc(S(C)(=O)=O)cc1 | 27 | 0 | 15 | 0 | 0 | 0 | 2 | 5 | 0 | 17
12 | CN1CCC(n2cnc(-c3ccc(F)cc3)c2-c2ccnc(NC3CCNCC3)n2)CC1 [SB-229482] | 0 | 0 | 2 | 1 | 0 | 0 | 0 | 4 | 0 | 89
13 | Cl.Fc1ccccc1COc1ccc(Nc2ncnc3ccc(-c4nnc(C(F)(F)F)o4)cc23)cc1Cl [GW424170] | 0 | 3 | 0 | 3 | 5 | 0 | 0 | 1 | 0 | 0
14 | CCc1nc(-c2cccc(C)c2)c(-c2ccnc(NC(=O)c3ccccc3)c2)s1 | 18 | 13 | 41 | 15 | 19 | 2 | 23 | 0 | 0 | –
15 | Cc1ccc(C)c(NC(=O)NCCNc2ccnc(Nc3ccc(F)cc3)n2)c1 [GSK1379878] | 23 | 0 | 0 | 0 | 0 | 0 | 0 | 34 | 0 | 6
16 | COc1cc2c(Nc3cccc(NC(=O)c4ccccc4)c3)ncnc2cc1OCCCN1CCOCC1 [GSK223810] | 0 | 7 | 0 | 2 | 15 | 12 | 36 | 0 | 0 | 81
17 | Nc1nc(-c2ccc3c(N)n[nH]c3c2)cc(N2CCC[C@@H](C(=O)Nc3ccccc3)C2)n1.O=C(O)C(F)(F)F.O=C(O)C(F)(F)F [GSK2288359] | 0 | 4 | 0 | 0 | 0 | 5 | 9 | 3 | 0 | 0

Row | SMILES | %Inh (WNK4) [%] | %Inh (YANK1) [%] | %Inh (YANK2) [%] | %Inh (YANK3) [%] | %Inh (YES) [%] | %Inh (YSK1) [%] | %Inh (YSK4) [%] | %Inh (ZAK) [%] | %Inh (ZAP70) [%] | %Inh (p38-alpha) [%]
18 | Cl.Cn1ccc(-c2cccc(Nc3ccnc4cc(-c5nccs5)ccc34)c2)n1 [GW525701] | 66 | 0 | 10 | 0 | 21 | 17 | 41 | 0 | 74 | 9
19 | Clc1cccc(-c2nc(Nc3ccncc3)c3ccccc3n2)c1 [GW873004] | 0 | 0 | 0 | 0 | 34 | 0 | 0 | 0 | 0 | 0
20 | Nc1nccc2scc(-c3ccc4c(c3)CCN4C(=O)Cc3cc(F)ccc3F)c12 [GSK2587663] | 5 | 26 | 0 | 20 | 10 | 11 | 32 | 9 | 0 | 0
21 | CNc1nccc(-c2c(-c3ccc(F)cc3)ncn2CCCN2CCOCC2)n1 [SB-222516] | 0 | 0 | 0 | 0 | 0 | 0 | 7 | 6 | 5 | 13
22 | O=c1cc(N2CCOCC2)nc2n(Cc3cccc(Cl)c3)ccn12 [GSK2296823] | 0 | 0 | 0 | 18 | 23 | 10 | 19 | 0 | 0 | 0
23 | Cl.c1ccc(Cn2ccc3cc(Nc4ncnc5ccccc45)ccc32)cc1 [GW275568] | 6 | 18 | 0 | 0 | 15 | 7 | 4 | 6 | 1 | 2
24 | Cn1cc(-c2ccc3c(c2)CCN3C(=O)Cc2cccc(C(F)(F)F)c2)c2c(N)ncnc21 [GSK2606414] | 0 | 10 | 0 | 19 | 0 | 0 | 34 | 0 | 0 | 0
25 | O=C(CCO)NCCn1ccc2ncnc(Nc3ccc(Oc4cccc(C(F)(F)F)c4)c(Cl)c3)c21 | 0 | 0 | 0 | 0 | 0 | 0 | 0 | 0 | 0 | 0
26 | FC(F)(F)c1ccc(-c2cc(-c3c[nH]nc3-c3ccccn3)ccn2)cc1 [GW599550] | 42 | 98.8 | 10 | 0 | 6 | 20 | 28 | 24 | 0 | 28
27 | CSc1ccc(NC2=C(c3ccccc3Cl)C(=O)NC2=O)cc1 [SB-342411] | 0 | 12 | 0 | 9 | 9 | 60 | 0 | 20 | 0 | 0
28 | Cl.O=S(=O)(c1cccc(F)c1)c1ccc(Nc2ncnc3cc(Br)sc23)cc1Cl [GSK306886] | 0 | 0 | 0 | 0 | 14 | 30 | 0 | 6 | 0 | 42
29 | Cc1cccc(-c2nc(Nc3ccc4[nH]nnc4c3)c3ccccc3n2)n1 [GW867587] | 0 | 0 | 0 | 1 | 0 | 0 | 0 | 0 | 0 | 0
30 | CCC(CC)(CC)n1cnc2c(N)ncnc21 [SKF-97620] | 23 | 18 | 12 | 9 | 0 | 0 | 31 | 0 | 29 | 3
31 | Cc1ccc(O)cc1Nc1cc(C(F)(F)F)nc2ccc(-c3ccncc3)cc12 [GW630823] | 0 | 0 | 0 | 0 | 23 | 0 | 0 | 10 | 0 | 8
32 | CN1c2ccc(-c3ccc(C(=O)NCCO)cc3)cc2-c2[nH]ncc2S1(=O)=O | 0 | 0 | 0 | 0 | 12 | 13 | 8 | 20 | 0 | 0
33 | Fc1cccc(COc2ccc(Nc3ncnc4sc(-c5ccc[nH]5)cc34)cc2Cl)c1 [GW707818] | 6 | 13 | 34 | 0 | 1 | 0 | 8 | 0 | 6 | 44
34 | Fc1cccc(COc2ccc(Nc3ncnc4nn5ccccc5c34)cc2Cl)c1 [GW689066] | 23 | 0 | 0 | 6 | 13 | 1 | 3 | 4 | 0 | 11
